Experimental data reported in PubChem BioAssay AID1159580 (chemical genetic matrix, 2015).
“And” between values parts separate entries of the source, which are not always exact repeats. Equal entries are not always repeated. Among all 5,500 compounds or so, about 2,000 (36%) were called active. Not shown: some 18% with an inconclusive outcome. Rule as the data show it: active = normalized growth mostly below about 0.91 (no sharp cut-off); inconclusive = no clear call, values can overlap the other calls; inactive = mostly above about 0.92. Some of the results follow.

Test: chemical genetic growth profiling, strain panel (AID 1159580);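 also: tested at 20 µM; growth read once vehicle control cultures reached saturation at 30 °C; 1 = growth at the plate median or of vehicle wells; lower values mean less growth of the strain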
Conditions: S. cerevisiae deletion strains, growth OD

Measured: normalized growth

CN(C)[C@@H]1C(=O)C(C(N)=O)=C(O)[C@@]2(O)C(=O)C3=C(O)c4c(O)ccc(Cl)c4[C@@](C)(O)[C@H]3C[C@@H]12
inactive: locus YAL013W, strain DEP1, active compounds read low 1.01 | locus YAL021C, strain ccr4, active compounds read low 0.956 | locus YAL026C, strain drs2, active compounds read low 0.983 | locus YAL030W, strain snc1, active compounds read low 0.981 | locus YBL061C, strain skt5, active compounds read low 0.98 | locus YBR009C, strain hhf1, active compounds read low 0.979 | locus YBR021W, strain FUR4, active compounds read low 0.961 | locus YBR023C, strain chs3, active compounds read low 0.993 | locus YBR171W, strain sec66, active compounds read low 0.979 | locus YBR229C, strain ROT2, active compounds read low 1.01 | locus YBR231C, strain swc5, active compounds read low 0.986 | locus YBR279W, strain paf1, active compounds read low 0.987 | locus YCL011C, strain gbp2, active compounds read low 0.967 | locus YCL016C, strain dcc1, active compounds read low 0.967 | locus YCL029C, strain bik1, active compounds read low 1.02 | locus YCL069W, strain vba3, active compounds read low 0.986 | locus YCR088W, strain abp1, active compounds read low 0.988 | locus YDL005C, strain med2, active compounds read low 0.985 | locus YDL035C, strain GPR1, active compounds read low 0.976 | locus YDL040C, strain nat1, active compounds read low 0.983 | locus YDL074C, strain BRE1, active compounds read low 0.968 | locus YDL101C, strain DUN1, active compounds read low 1 | locus YDL185W, strain tfp1, active compounds read low 1.01 | locus YDL192W, strain arf1, active compounds read low 0.97 | locus YDR001C, strain nth1, active compounds read low 0.969 | locus YDR069C, strain doa4, active compounds read low 0.947 | locus YDR101C, strain arx1, active compounds read low 0.996 | locus YDR137W, strain rgp1, active compounds read low 0.957 | locus YDR150W, strain NUM1, active compounds read low 1 | locus YDR159W, strain sac3, active compounds read low 0.968 | locus YDR162C, strain NBP2, active compounds read low 1 | locus YDR195W, strain ref2 0.945 | locus YDR297W, strain sur2, active compounds read low 0.991 | locus YDR318W, strain mcm21, active compounds read low 1 | locus YDR334W, strain swr1, active compounds read low 0.968 | locus YDR335W, strain msn5, active compounds read low 0.98 | locus YDR388W, active compounds read low 1.01 | locus YDR392W, strain spt3, active compounds read low 0.895 | locus YDR502C, strain sam2, active compounds read low 1.01 | locus YEL003W, strain gim4, active compounds read low 0.973 | locus YEL037C, strain rad23, active compounds read low 0.983 | locus YEL061C, strain CIN8 (second series), active compounds read low 0.986 | locus YEL061C, strain CIN8, active compounds read low 0.996 | locus YER015W, strain faa2, active compounds read low 0.977 | locus YER016W, strain bim1, active compounds read low 0.984 | locus YER110C, active compounds read low 1.01 | locus YER111C, strain swi4, active compounds read low 0.977 | locus YER155C, strain BEM2 (second series), active compounds read low 0.95 | locus YER155C, strain BEM2, active compounds read low 1.02 | locus YER167W, strain BCK2, active compounds read low 1.01 | locus YFR010W, strain ubp6, active compounds read low 0.972 | locus YGL078C, strain dbp3, active compounds read low 0.994 | locus YGL086W, strain mad1, active compounds read low 0.981 | locus YGL167C, strain pmr1, active compounds read low 0.959 | locus YGL173C, strain kem1, active compounds read low 0.985 | locus YGL227W, strain vid30, active compounds read low 0.984 | locus YGL240W, strain doc1, active compounds read low 0.982 | locus YGL248W, strain PDE1, active compounds read low 0.942 | locus YGL253W, strain hxk2, active compounds read low 0.974 | locus YGR078C, strain PAC10, active compounds read low 0.976 | locus YGR135W, strain pre9, active compounds read low 0.994 | locus YGR252W, strain gcn5, active compounds read low 1 | locus YHR013C, strain ard1, active compounds read low 0.98 | locus YHR027C, strain rpn1, active compounds read low 0.981 | locus YHR030C, strain SLT2, active compounds read low 1.01 and 1.03 | locus YHR079C, strain IRE1 (second series), active compounds read low 1.01 | locus YHR079C, strain IRE1, active compounds read low 1.1 | locus YHR094C, strain hxt1, active compounds read low 1.01 | locus YHR129C, strain ARP1, active compounds read low 0.99 | locus YHR142W, strain chs7, active compounds read low 0.986 | locus YHR200W, strain rpn10, active compounds read low 0.987 | locus YIL066C, strain RNR3, active compounds read low 0.922 | locus YIL073C, strain SPO22, active compounds read low 0.976 | locus YIL125W, strain kgd1, active compounds read low 0.998 | locus YIR030C, strain dcg1, active compounds read low 1.01 | locus YJL092W, strain hpr5, active compounds read low 0.971 | locus YJL095W, strain BCK1 (second series), active compounds read low 0.971 | locus YJL095W, strain BCK1, active compounds read low 0.981 and 1.04 | locus YJL115W, strain asf1, active compounds read low 0.96 | locus YJL129C, strain trk1, active compounds read low 0.991 | locus YJL134W, strain LCB3, active compounds read low 1.01 | locus YJL154C, strain vps35, active compounds read low 0.973 | locus YJL164C, strain tpk1, active compounds read low 0.961 | locus YJL166W, strain qcr8, active compounds read low 0.97 | locus YJL168C, strain set2, active compounds read low 1 | locus YJL187C, strain SWE1 (second series), active compounds read low 0.988 | locus YJR043C, strain POL32, active compounds read low 0.971 | locus YJR066W, strain TOR1, active compounds read low 0.972 | locus YJR075W, strain HOC1, active compounds read low 1 | locus YKL009W, strain mrt4, active compounds read low 1.02 | locus YKL068W, active compounds read low 1 | locus YKL085W, strain MDH1 (second series), active compounds read low 1.01 | locus YKL085W, strain MDH1, active compounds read low 1.01 | locus YKL160W, strain elf1, active compounds read low 0.962 | locus YKR001C, strain vps1, active compounds read low 0.978 | locus YKR026C, strain gcn3, active compounds read low 0.975 | locus YKR091W, strain srl3, active compounds read low 0.985 | locus YLL001W, strain dnm1, active compounds read low 0.976 | locus YLL026W, active compounds read low 0.987 | locus YLL041C, strain sdh2, active compounds read low 0.97 | locus YLR027C, strain aat2, active compounds read low 0.987 | locus YLR039C, strain RIC1, active compounds read low 1.01 | locus YLR058C, strain SHM2, active compounds read low 0.998 | locus YLR102C, strain apc9, active compounds read low 1.02 | locus YLR113W, strain HOG1, active compounds read low 1.05 | locus YLR221C, strain rsa3, active compounds read low 0.987 | locus YLR258W, strain gsy2, active compounds read low 0.975 | locus YLR262C, strain YPT6 (second series), active compounds read low 1.01 | locus YLR262C, strain YPT6, active compounds read low 1.03 | locus YLR268W, strain sec22, active compounds read low 0.992 | locus YLR320W, strain mms22, active compounds read low 0.996 | locus YLR330W, strain CHS5, active compounds read low 0.999 | locus YLR342W, strain FKS1 (second series), active compounds read low 0.848 | locus YLR342W, strain FKS1, active compounds read low 0.989 | locus YLR357W, strain rsc2, active compounds read low 0.938 | locus YLR370C, strain arc18, active compounds read low 0.96 | locus YLR371W, strain rom2, active compounds read low 0.983 | locus YLR384C, strain iki3, active compounds read low 0.995 | locus YLR418C, strain cdc73, active compounds read low 0.988 | locus YML016C, strain PPZ1, active compounds read low 0.998 | locus YML032C, strain rad52, active compounds read low 0.988 | locus YML120C, strain ndi1, active compounds read low 0.97 | locus YML124C, strain tub3, active compounds read low 1.01 | locus YMR058W, strain fet3, active compounds read low 0.965 | locus YMR078C, strain ctf18, active compounds read low 1 | locus YMR125W, strain sto1, active compounds read low 0.944 | locus YMR129W, active compounds read low 0.983 | locus YMR205C, strain PFK2, active compounds read low 0.989 | locus YMR223W, strain ubp8, active compounds read low 0.985 | locus YMR231W, strain pep5, active compounds read low 0.99 | locus YMR307W, strain GAS1, active compounds read low 0.956 | locus YNL067W, strain RPL9B, active compounds read low 0.991 | locus YNL071W, strain lat1, active compounds read low 0.989 | locus YNL183C, strain NPR1, active compounds read low 0.982 | locus YNL209W, strain ssb2, active compounds read low 0.99 | locus YNL233W, strain BNI4, active compounds read low 0.974 | locus YNL248C, strain rpa49, active compounds read low 0.993 | locus YNL250W, strain rad50, active compounds read low 1.01 | locus YNL271C, strain bni1, active compounds read low 1.01 | locus YNL298W, strain CLA4, active compounds read low 1.03 | locus YNL307C, strain MCK1, active compounds read low 1.01 | locus YNL322C, strain KRE1 (second series), active compounds read low 0.983 | locus YNR049C, strain mso1, active compounds read low 0.968 | locus YNR052C, strain pop2, active compounds read low 0.997 | locus YOL006C, strain TOP1, active compounds read low 0.768 | locus YOL012C, strain htz1 1.03 | locus YOL147C, strain pex11, active compounds read low 1.02 | locus YOR001W, strain rrp6, active compounds read low 0.978 | locus YOR061W, strain CKA2, active compounds read low 0.988 | locus YOR069W, strain VPS5, active compounds read low 1 | locus YOR070C, strain gyp1, active compounds read low 0.98 | locus YOR080W, strain dia2, active compounds read low 0.974 | locus YOR083W, strain WHI5, active compounds read low 0.952 | locus YOR106W, strain vam3, active compounds read low 0.929 | locus YOR136W, strain idh2, active compounds read low 1.03 | locus YOR144C, strain elg1, active compounds read low 1.01 | locus YOR184W, strain ser1, active compounds read low 1.02 | locus YOR231W, strain MKK1, active compounds read low 1.05 | locus YOR265W, strain rbl2, active compounds read low 0.989 | locus YOR270C, strain vph1, active compounds read low 0.991 | locus YOR290C, strain snf2, active compounds read low 0.941 | locus YOR316C, strain cot1, active compounds read low 1.01 | locus YPL051W, strain arl3, active compounds read low 0.984 | locus YPL055C, strain LGE1, active compounds read low 0.96 | locus YPL078C, strain atp4, active compounds read low 0.958 | locus YPL106C, strain sse1, active compounds read low 0.929 | locus YPL240C, strain hsp82, active compounds read low 0.981 | locus YPL241C, strain CIN2, active compounds read low 0.997 | locus YPL256C, strain CLN2, active compounds read low 1.03 | locus YPR119W, strain clb2, active compounds read low 1.02 | locus YPR141C, strain kar3, active compounds read low 1.01 | locus YPR163C, strain tif3, active compounds read low 0.995 | locus YPR167C, strain met16, active compounds read low 1.01 | strain wtn01, active compounds read low 0.979
